Screens from PubChem BioAssay.
In the library only some 21% were active in any assay of this set; here they are far more common.
DRD3 agonist – D3 dopamine receptor (human) agonism | P35462 | D3R DiscoveRx beta-arrestin cells, luminescence, 90 min | max activation, % | hit rate 0.58% among 410,000 | AID 652048; in the data active means max activation above about 30%; further: 0% is about no effect
Target sequence (P35462 whole entry, looked up): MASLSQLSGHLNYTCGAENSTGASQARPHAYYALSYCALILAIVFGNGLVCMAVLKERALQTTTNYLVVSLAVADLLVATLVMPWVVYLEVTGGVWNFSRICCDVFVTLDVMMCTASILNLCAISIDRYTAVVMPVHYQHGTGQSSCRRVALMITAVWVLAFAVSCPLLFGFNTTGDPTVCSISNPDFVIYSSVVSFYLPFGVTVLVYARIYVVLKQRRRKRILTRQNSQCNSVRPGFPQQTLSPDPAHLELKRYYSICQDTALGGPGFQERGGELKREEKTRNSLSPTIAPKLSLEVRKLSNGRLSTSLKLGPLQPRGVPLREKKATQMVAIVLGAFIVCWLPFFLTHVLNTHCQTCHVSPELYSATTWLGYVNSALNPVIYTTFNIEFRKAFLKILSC
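Agonist mode: compounds and dopamine controls were applied to plated cells for 90 min at 37 degrees C after an overnight attachment at 1500 cells/well. Luminescent read-out followed 30 - 60 minutes at room temperature with DiscoveRx detection reagent.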
DT40 TDP1 CPT – DT40-hTDP1 cell growth loss with CPT; AID 686979; chicken DT40 Tdp1-/-;hTDP1 cells + 20 nM CPT, ATP luminescence, 48 h; hit rate 12% among 420,000; Potency, µM (series often up to 46.2 µM), inactives show at the highest dose activity change, negative = growth inhibition, most hits filed as inhibitors; further: potency means the concentration at half of the fitted maximal effect; on the % scale 0 is the no-effect control and ±100 the full control effect; nearly all actives have a fitted effect of over 55% in size
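Chicken DT40 Tdp1-/- cells complemented with human TDP1, 400 cells/well, exposed to compounds plus 20 nM camptothecin for at least 48 h at 37 C; viability read as ATP content by CellTiter-Glo luminescence.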
D3 antag – D3 dopamine receptor (human) antagonism | hit rate 2.5% among 360,000 | D3R cells, DiscoveRx beta-arrestin luminescence, antagonist mode; hits give low values | max response, negative = inhibition, %; in the data active means max response below about -50%; inconclusive means no clear call, values can overlap the other calls; further: on the % scale 0 is the no-effect control and ±100 the full control effect
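Cells plated overnight at 1500 cells/well, then exposed to library compounds with dopamine controls for 90 minutes at 37 degrees C. DiscoveRx reagent added for 30–60 minutes at room temperature; luminescence read, quantitative HTS format.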
ClpP mod – qHTS Assay for Activators of ClpP | ATP-dependent Clp protease proteolytic subunit (Bacillus subtilis (strain 168)), P80244 | purified B. subtilis ClpP, FRET peptide cleavage, 20 min | Potency, µM (doses to about 57.5 µM), for inactives: top-dose activity change, negative = active | hit rate 1.9% among 340,000 | AID 651965, 2013; active means well fitted falling curve with a large enough effect; inconclusive means small, poorly fitted or top-dose-only effect; inactive means no such curve, though single readings can be large or run the other way; further: potency means the concentration at half of the fitted maximal effect; the source files actives as falling curves though it sought activators and does not explain the sign; nearly all actives have a fitted effect of over 65% in size
Target sequence (P80244 whole entry, looked up): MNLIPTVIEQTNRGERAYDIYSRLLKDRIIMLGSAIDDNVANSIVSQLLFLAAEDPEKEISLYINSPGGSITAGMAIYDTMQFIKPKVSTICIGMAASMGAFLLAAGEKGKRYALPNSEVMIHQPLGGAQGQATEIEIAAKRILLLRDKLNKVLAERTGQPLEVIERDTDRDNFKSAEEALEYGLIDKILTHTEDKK
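FRET quenching reversal measured ClpP activation: 10 microg/mL B. subtilis ClpP at pH 8 with the FRET-FV decapeptide, read at 430 nm after 320 nm excitation. The 20-min minus 0-min signal was scaled between DMSO/no-enzyme wells and ADEP (5.8 microM final).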
TDP1 cell noCPT – qHTS for Inhibitors of human tyrosyl-DNA phosphodiesterase 1 (TDP1): qHTS in cells in absence of CPT | DT40 Tdp1-/- hTDP1 cells, no CPT, ATP luminescence, 48 h | AID 686978, 2013 | Potency, µM (highest dose often 46.2 µM), for inactives: at the highest dose activity change, negative = growth inhibition, usual class: inhibitors | hit rate 15% among 420,000; further: potency means the concentration at half of the fitted maximal effect; on the % scale 0 is the no-effect control and ±100 the full control effect; nearly all actives have a fitted effect of over 55% in size
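Chicken DT40 Tdp1-/- cells complemented with human TDP1, screened without camptothecin (DMSO vehicle only), 400 cells/well. Compounds pin-transferred, cells incubated at 37 °C for at least 48 hr. Growth read as ATP-dependent luminescence (CellTiter-Glo, 30 min at RT).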
IL1B secr inh – inhibitors of inflammasome signaling (IL-1 beta secretion). THP-1 LPS/ATP IL-1B secretion, AlphaLISA, 16 h; hits give low values. activity change, % at 57.5 µM. hit rate 4.7% among 360,000. AID 743279; in the data active means activity change below about -50%; inconclusive means mostly about -30% to -49%; further: on the % scale 0 is the no-effect control and ±100 the full control effect
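Secreted IL-1B measured by AlphaLISA bead assay after 16 h compound exposure of THP-1 cells; compounds (final up to 57.5 uM) added 1 h before LPS (250 ng/mL) and ATP (1.25 mM) stimulation; lower signal means less secretion.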
* hit, by the source's call. Unless noted, the call rests on the fitted dose curve; in most records, active means well fitted inhibition curve with a large enough effect; inconclusive means small, poorly fitted or top-dose-only effect; inactive means flat fitted curve, though single readings scatter.

How did COc1ccc2c(=O)c(C)c(-c3ccccc3)oc2c1CN(C)C do in these assays?
DRD3 agonist: -6; DT40 TDP1 CPT: inconclusive; TDP1 cell noCPT: inconclusive

How did COC(=O)N1CCC2(CC1)CN(C(=O)Nc1ccccc1)C2 do in these assays?
DT40 TDP1 CPT: 0%; TDP1 cell noCPT: -2%

What do the screens show for `COc1ccc(NC(=O)c2cc3ccccc3oc2=O)cc1`?
DRD3 agonist: -5; DT40 TDP1 CPT: -20%; D3 antag: -17; ClpP mod: -1%; TDP1 cell noCPT: inconclusive; IL1B secr inh: 9

Results for CC(CN1CCCCC1)OC(=O)c1ccc(Cl)cc1Cl (stereo not given) ?
DRD3 agonist: -16; DT40 TDP1 CPT: -8%; D3 antag: inconclusive; ClpP mod: -2%; TDP1 cell noCPT: -13%; IL1B secr inh: 6

What do the screens show for `Cc1ccccc1NC(=O)CSc1nc2ccc(NC(=O)c3ccccc3)cc2s1`?
DRD3 agonist: 5; DT40 TDP1 CPT: inconclusive; ClpP mod: 49%; TDP1 cell noCPT: 16µM*

How did C/C(O)=C(\N=Nc1cc(C)ccc1O)C(N)=O do in these assays?
DRD3 agonist: -5; DT40 TDP1 CPT: inconclusive; D3 antag: -23; TDP1 cell noCPT: 21µM*; IL1B secr inh: 30

What do the screens show for `CCc1ccc(NC(=O)CSC2=Nc3ccccc3C3=NC(CCC(=O)NCCc4ccccc4)C(=O)N23)cc1` (stereo not given)?
DRD3 agonist: 2; DT40 TDP1 CPT: 23µM*; ClpP mod: -11%; TDP1 cell noCPT: inconclusive

How did CCCCCCNc1nc(NCc2ccco2)nc(OCC)n1 do in these assays?
DRD3 agonist: 1; DT40 TDP1 CPT: 21µM*; D3 antag: -3; ClpP mod: -3%; TDP1 cell noCPT: 18µM*; IL1B secr inh: -2

What do the screens show for `COc1ccc(CCNC(=O)C(=O)c2cn(CC(=O)N3CCOCC3)c3ccccc23)cc1`?
DRD3 agonist: -10; DT40 TDP1 CPT: 20%; D3 antag: -12; TDP1 cell noCPT: -17%; IL1B secr inh: -9

How did CC(C)c1ccc(S(=O)(=O)Nc2cc3c(cc2NCc2ccccc2)n(C)c(=O)n3C)cc1 do in these assays?
DRD3 agonist: 2; DT40 TDP1 CPT: inconclusive; ClpP mod: 4%; TDP1 cell noCPT: inconclusive

Results for Cc1cc(N2CCN(C)CC2)nc(=S)[nH]1 ?
DRD3 agonist: -17; DT40 TDP1 CPT: 8%; D3 antag: -81*; TDP1 cell noCPT: -17%; IL1B secr inh: 12

What do the screens show for `Cn1c(N)c(C(=O)Nc2ccccc2)c(=O)[nH]c1=O`?
DRD3 agonist: 36*; DT40 TDP1 CPT: 13%; D3 antag: 1; ClpP mod: -1%; TDP1 cell noCPT: -23%; IL1B secr inh: 1

How did COc1ccc(CCN2CCCn3c2nc2c3c(=O)n(CC(C)C)c(=O)n2C)cc1OC do in these assays?
DRD3 agonist: 18; DT40 TDP1 CPT: 21µM*; D3 antag: 17; ClpP mod: -14%; TDP1 cell noCPT: 13µM*; IL1B secr inh: -1

What do the screens show for `c1ccc(CCn2nnnc2C(c2cccs2)N2CCN(Cc3ccc4c(c3)OCO4)CC2)cc1` (stereo not given)?
DRD3 agonist: -4; DT40 TDP1 CPT: inconclusive; D3 antag: -67*; ClpP mod: -2%; TDP1 cell noCPT: 23µM*; IL1B secr inh: inconclusive

How did COc1ccc(C2C(C)C(=O)C(C)C(c3ccc(OC)cc3)N2N=O)cc1 (stereo not given) do in these assays?
DRD3 agonist: 8; DT40 TDP1 CPT: -14%; D3 antag: 17; ClpP mod: -2%; TDP1 cell noCPT: inconclusive; IL1B secr inh: -1

What do the screens show for `O=C1CCC[C@@H]2C[C@@]3(C[C@@H]4CCN1[C@H]24)Nc1cc([N+](=O)[O-])ccc1NC3=NC1CCCCC1`?
DRD3 agonist: -43; DT40 TDP1 CPT: 26µM*; D3 antag: inconclusive; ClpP mod: 0%; TDP1 cell noCPT: 11µM*; IL1B secr inh: -11

Results for CCN(CC)c1ccc(C2CC(=O)Nc3cc(OC)c(OC)cc32)cc1 (stereo not given) ?
DRD3 agonist: -4; DT40 TDP1 CPT: -19%; D3 antag: -2; ClpP mod: 1%; TDP1 cell noCPT: inconclusive; IL1B secr inh: -19

Results for CCOc1ccc(S(=O)(=O)O)c2cccnc12 ?
DRD3 agonist: 5; DT40 TDP1 CPT: -6%; TDP1 cell noCPT: -4%

Results for COc1ccc(-c2nc(NC(=O)C3=NN(c4cccc(C)c4)C(=O)CC3)sc2C)cc1 ?
DRD3 agonist: 1; DT40 TDP1 CPT: 23µM*; D3 antag: 19; ClpP mod: 1%; TDP1 cell noCPT: inconclusive; IL1B secr inh: 40

What do the screens show for `COc1ccc(CN2CC(=O)N3[C@H]4c5cc(C)ccc5OC[C@@H]4[C@H](c4ccccc4)[C@]3(C)C2=O)cc1`?
DRD3 agonist: 14; DT40 TDP1 CPT: inconclusive; D3 antag: 8; ClpP mod: -1%; TDP1 cell noCPT: 21µM*; IL1B secr inh: 0

How did O=C(CNC(=O)c1ccccc1F)Nc1ccc2c(c1)OCO2 do in these assays?
DRD3 agonist: -4; DT40 TDP1 CPT: -1%; D3 antag: 0; ClpP mod: -1%; TDP1 cell noCPT: 15%; IL1B secr inh: 0

Results for CCOc1cc(C(=O)NCc2nc(-c3cccc(C)c3)no2)cc(OCC)c1OCC ?
DRD3 agonist: -19; DT40 TDP1 CPT: -6%; ClpP mod: 2%; TDP1 cell noCPT: -22%

Results for COc1ccc(CN2C(=O)C(CC(=O)NCCc3ccccn3)CC(C(=O)N3CCOCC3)=C2C)cc1 (stereo not given) ?
DRD3 agonist: 3; DT40 TDP1 CPT: 0%; D3 antag: 7; ClpP mod: -3%; TDP1 cell noCPT: 1%; IL1B secr inh: -14

What do the screens show for `CCc1ccccc1NS(=O)(=O)c1ccc(NC(=O)N2CCCC2)cc1`?
DRD3 agonist: 1; DT40 TDP1 CPT: -20%; ClpP mod: 1%; TDP1 cell noCPT: inconclusive

How did COc1cc2c(cc1NS(=O)(=O)N1CCCC1)oc1ccccc12 do in these assays?
DRD3 agonist: -4; DT40 TDP1 CPT: inconclusive; D3 antag: -29; ClpP mod: 25µM*; TDP1 cell noCPT: -26%; IL1B secr inh: -6

What do the screens show for `CCc1ccc2cc(C)cc(C)c2n1`?
DRD3 agonist: 8; DT40 TDP1 CPT: -15%; D3 antag: 31; ClpP mod: -5%; TDP1 cell noCPT: -20%; IL1B secr inh: 0
